Bioassay records: PubChem, National Center for Advancing Translational Sciences (NCATS)
MBNL1-CUG inh = MBNL1-poly(CUG) RNA binding inhibition. Q9NR56. TR-FRET MBNL1-His/biotin-(CUG)12 binding, 665/545 ratio. Potency, µM (highest dose often 57.5 µM), for inactives: top-dose activity change, negative = inhibition, usual class: inhibitors. hit rate 0.036% among 280,000; active = well fitted inhibition curve with a large enough effect in the signal ratio, with a control signal flat, not every such curve was filed as active; inconclusive = small, poorly fitted or top-dose-only effect, or effect the other way, or a change in a side signal; inactive = no such curve, though single readings can be large or run the other way; the % refers to the signal ratio; note: potency is the fitted concentration of half-maximal effect; % is set by controls: 0 for no effect and ±100 for the full control effect
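MBNL1-His + Biotin-(CUG)12, cpd titration 92 nM–58 uM; Tb anti-His Ab 0.055 ng/ul, SA-XL665 5 nM (final); 60 min RT; ratiometric 665/545 nm, Ex 340 nm; normalized to buffer and full-complex controls.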
DRD3 antagonist = D3 dopamine receptor (human) antagonism | max response, negative = inhibition, % | hit rate 2.5% among 360,000 | D3R cells, DiscoveRx beta-arrestin luminescence, antagonist mode; hits give low values | AID 652054; in the data active = max response below about -50%; inconclusive = no clear call, values can overlap the other calls; note: % is set by controls: 0 for no effect and ±100 for the full control effect
Target sequence (P35462 whole entry, looked up): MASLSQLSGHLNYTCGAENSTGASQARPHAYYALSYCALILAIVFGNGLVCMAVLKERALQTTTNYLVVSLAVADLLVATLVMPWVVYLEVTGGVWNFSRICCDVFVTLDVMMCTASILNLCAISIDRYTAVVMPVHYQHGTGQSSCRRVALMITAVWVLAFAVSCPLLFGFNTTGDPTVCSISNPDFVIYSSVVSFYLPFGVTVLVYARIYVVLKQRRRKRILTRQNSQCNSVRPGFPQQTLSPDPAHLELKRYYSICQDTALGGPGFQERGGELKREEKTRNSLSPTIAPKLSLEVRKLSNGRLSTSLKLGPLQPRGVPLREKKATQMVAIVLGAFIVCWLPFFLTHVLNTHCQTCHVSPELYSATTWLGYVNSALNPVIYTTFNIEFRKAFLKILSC
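Cells expressing the human receptor were seeded at 1500 cells/well, incubated overnight at 37 degrees C in 5% CO2, then exposed to library compounds with dopamine controls for 90 minutes at 37 degrees C before luminescent detection.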
DRD3 agonist = D3 dopamine receptor (human) agonism. D3R DiscoveRx beta-arrestin cells, luminescence, 90 min. P35462. AID 652048. max activation, %. hit rate 0.58% among 410,000; in the data active = max activation above about 30%; note: 0% is about no effect
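Cells at 1500/well, incubated overnight, then treated with pinned compounds (dopamine as control) for 90 min at 37 degrees C. DiscoveRx reagent added for 30 - 60 minutes at room temperature; luminescence read.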
CBFb-RUNX1 inh = blocks binding between human CBF-beta and RUNX1; Q01196+Q13951; AlphaScreen CBFb-His/RUNX1-biotin binding, biochemical; Potency, µM (series often up to 59.8 µM), without a hit: top-dose activity, negative = inhibition, most hits filed as inhibitors; 230,000 tested, under 10 active; note: % of control where 0% means no effect
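Compounds were screened at multiple concentrations against a preformed CBF-beta(His)/RUNX1(biotin) complex (30 nM of each) for 15 min at room temperature, followed by 90 min with nickel and streptavidin beads and AlphaScreen reading.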
Integrin act MD = integrin-mediated muscular dystrophy alleviation activation | alpha7betagal myoblasts, beta-gal FDG fluorescence, 48 h | Potency, µM (doses to about 38.3 µM), without a hit: at the top dose activation, most hits filed as activators | hit rate 0.064% among 350,000;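 note: potency is the fitted concentration of half-maximal effect; 100% = response of the positive control SU9516; nearly all actives have a fitted effect of over 60% in size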
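Alpha7betagal+/- myoblasts (passage 13) were plated 16-24 hr, then exposed to compounds (1:260 dilution of DMSO stock) for 48 hours at 37C. After MPER lysis, β-galactosidase reporter activity was read as FDG fluorescence (ex 480/em 540) after 30 minutes.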
PTHR1 agonist = agonists of human PTHR1 parathyroid hormone receptor. HEK293 GP2 PTHR1 cells, GloSensor cAMP luminescence, 1 h. Potency, µM (top dose mostly 115 µM), for the others: at the highest dose activation, hits mostly activators. hit rate 0.075% among 410,000; note: potency is the fitted concentration of half-maximal effect; nearly all actives have a fitted effect of over 55% in size
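HEK-293-derived GP2 cells expressing PTHR1 and a GloSensor cAMP reporter, 3,000/well, plated overnight, given luciferin plus IBMX (each 0.5 mM as added) for 1 h at 37 °C, then compound for 1 h at 37 °C. Luminescence was read after 15 min at room temperature.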
* marks the source's active call; other numbers are inactive results; i = inactive; ? = inconclusive; . = no result given; [ ] = dose if it differs, or a comment. Compounds with a hit are over-represented: about 2.8% of the library has one in this group of screens. Unless noted, calls come from the whole dose curve; as a rule, active = well fitted curve in the direction sought with a large enough effect; inconclusive = small, poorly fitted or top-dose-only effect, or another doubt; inactive = no such curve, though single readings can be large; an effect the other way counts as inactive or inconclusive.

SMILES | MBNL1-CUG inh | DRD3 antagonist | DRD3 agonist | CBFb-RUNX1 inh | Integrin act MD | PTHR1 agonist
C[N+]1(C)CCN(CC(O)(c2ccccc2)C2CCCCC2)CC1 (stereo not drawn) | . | . | -29 | . | . | .
Cc1nn(-c2ccccc2)c(Cl)c1C(=O)N1CCN(c2ncnc3c2cnn3-c2ccccc2)CC1 | 9% | -10 | 41* | 1% | -58% | -89%[57.5 µM]
Cc1ccc2oc(=O)c3cnn(CC(=O)Nc4ccc(Br)cc4C)c3c2c1 | . | . | 1 | . | . | -2%
CCc1c(C2CC2)ncn1Cc1cccc(-c2ccccc2)c1 | . | -95* | -14 | . | . | -70%
OC(CSc1ccccc1Cl)CN1CCN(c2ccccc2F)CC1 (stereo not drawn) | ? | -67* | 1 | 7% | -5% | -33%
CCC1(C)Cc2ccccc2-c2nc(NCCO)[nH]c(=O)c21 (stereo not drawn) | 4% | -52* | -7 | -12% | 19% | i
COc1cc(C)nc(NC(=S)N(C)C(=O)c2ccccc2)n1 | 1% | 3 | 6 | -1% | 42% | i
Cc1ccc(N=C2NC(=O)/C(=C/c3cccnc3)S2)c(C)c1 | 6% | -19 | -23 | -8% | 4% | i
C/C(CCC(C)C)=N\Nc1ccc(S(N)(=O)=O)cc1[N+](=O)[O-] | ? | -58* | -8 | -23% | -17% | -73%
CCC1CCC2(CC1)NC(=O)N(CC(=O)Nc1ccc(OC)c(Cl)c1)C2=O (stereo not drawn) | . | -2 | -1 | . | -30% | i
CCn1c(=O)n(CC)c2cc(S(=O)(=O)N3CCCCC3)c(C)cc21 | 3% | 21 | 31* | 0% | 10% | -5%[57.5 µM]
COc1ccc(/C=N/n2c(C)nc3ccccc3c2=O)cc1 | 2% | -5 | 5 | . | 12% | i
O=C1c2ccccc2C(=O)N1Cc1cc(Cl)c(O)c([N+](=O)[O-])c1 | 13% | -8 | -7 | . | 20% | i
CCn1c(O)c(C=Nc2ccccc2)sc1=S | ? | -27 | -5 | -4% | 5% | -27%
CC(=O)Oc1oc(-c2ccccc2)nc1/C=N/c1ccccn1 | ? | -62* | -11 | 2% | -10% | i
COc1ccc(-c2nsc(SCC(=O)NCC3CCCO3)n2)cc1 (stereo not drawn) | 9% | 3 | 4 | 10% | 1% | -19%
COc1cc(C2SC[C@H]3C(=O)N(c4ccccc4)C(=O)N23)cc(OC)c1OC (stereo partly drawn) | . | . | 7 | . | . | -10%
COc1ccc(NC(=O)N(Cc2ccco2)C2CCN(C(C)=O)CC2)c(OC)c1 | . | . | 1 | . | . | -10%
CC(=O)O[C@@H]1C(=O)O[C@@H]2[C@H]1OC(=O)[C@@H]2OC(C)=O | . | . | 4 | . | . | .
Cc1cc(-c2nn(-c3ccccc3F)cc2CN2CCCC(CO)C2)c(C)s1 (stereo not drawn) | -10% | -53* | -4 | -10% | -14% | -15%
CCOc1ccc(OCCSc2nc3ccccc3[nH]2)cc1 | -7% | -13 | 2 | 8% | -44% | -10%[57.5 µM]
CC(C)c1ccc(S(=O)(=O)NC2CCS(=O)(=O)C2)cc1 (stereo not drawn) | . | 6 | -1 | . | 0% | -10%
COCCCNc1nc2ccccc2nc1NS(=O)(=O)c1cccs1 | 9% | -64* | -3 | 2% | -5% | -30%[57.5 µM]
O=C(CCN1CCN(c2ccccc2F)CC1)Nc1ccc2c(c1)OCO2 | 7% | 314 | 40* | -7% | 8% | -36%[57.5 µM]
CCN(CCCNC(=O)CN1N=C(c2ccc(C)cc2)CCC1=O)c1ccccc1 | . | . | -28 | . | . | i
SMILES | MBNL1-CUG inh | DRD3 antagonist | DRD3 agonist | CBFb-RUNX1 inh | Integrin act MD | PTHR1 agonist
Cc1ccc(-c2nc3ccccc3c(=O)n2NC(=O)c2cccs2)cc1 | -13% | -51* | 3 | -1% | 4% | -36%
Cc1ccc(C)c(-c2cc(C(=O)Nc3sc(C)c(C)c3C(N)=O)c3ccccc3n2)c1 | -3% | 15 | 46* | -11% | -8% | -22%[57.5 µM]
O=C(N/N=C/c1cc(Cl)ccc1O)C(=O)Nc1ccccc1OC(F)(F)C(F)F | ? | -2 | 9 | 1% | -12% | -21%
COc1ccccc1N1CCN(CCCNc2c(C)c(=O)n(C)c(=O)n2C)CC1 | . | -57* | 0 | 7% | . | 7%
CCC1Sc2ccccc2N(CC(=O)NCc2ccc(C)cc2)C1=O (stereo not drawn) | . | . | 9 | . | . | -16%
CN(C)CCN(Cc1ccccc1)S(=O)(=O)c1ccc2[nH]c(=O)ccc2c1 | . | . | -4 | . | . | i
CC(O)(c1ccc(F)c(F)c1)c1nc(-c2ccc3ccccc3c2)cs1 (stereo not drawn) | . | -56* | -9 | . | . | -71%
CC(C)c1[nH]nc2c1C1(CCN(Cc3ccccc3)CC1)C(C#N)=C(N)O2 | 12% | -92* | 1 | 7% | -8% | i
O=c1[nH][nH]c2c1[C@H](C1CCCC1)O[C@H](CCc1ccccc1)C2 | . | 7 | 5 | . | . | -42%
O=C(Nc1ccc(F)cc1)C(c1ccccc1)N1CCN(c2cccc(C(F)(F)F)n2)CC1 (stereo not drawn) | . | -28 | -13 | . | . | -22%
COc1cccc(C(=O)Oc2cc3c4c(c2)C(C)=CC(C)(C)N4C(=O)C3=O)c1 | 7% | ? | -24 | -17% | -40% | -11%[57.5 µM]
Cc1cc(C)cc(Nc2nc3c(S(=O)(=O)c4cccc(Cl)c4)nnn3c3ccsc23)c1 | . | . | 54* | . | . | i
CCOc1ccc(NS(=O)(=O)c2ccc3[nH]c4c(c3c2)CCCCC4)cc1 | . | . | 8 | . | . | -20%
Cc1cccc(Nc2nc(-c3ccccn3)cs2)n1 | -6% | -79* | -41 | ? | -29% | -63%[57.5 µM]
COCCCNCCCCOc1c(Cl)cc(C)cc1Br | 3% | -77* | -10 | 2% | -16% | i
O=C(CSc1nc2ccccc2s1)NC1CCS(=O)(=O)C1 (stereo not drawn) | -5% | -23 | 2 | 3% | 7% | -2%[57.5 µM]
COc1cc(OC)c2c(-c3ccccc3)cc(=O)oc2c1C(CCN1CCCC(C)C1)c1ccc2c(c1)OCO2 (stereo not drawn) | 10% | -70* | -51 | 8% | -45% | 5%
NCCCC[C@H](NC(=O)[C@@H]1CCCN1C(=O)[C@H](CO)NC(=O)[C@H](CC(=O)O)NC(=O)CNC(=O)[C@H](CCCN=C(N)N)NC(=O)CN)C(=O)O | . | . | . | 6% | . | .
